Screening data: PubChem, National Center for Advancing Translational Sciences (NCATS)
SMN2 splice enh: qHTS Assay for Enhancers of SMN2 Splice Variant Expression; HEK293 SMN2-luciferase splicing reporter, luminescence, 30-36 h; Potency, µM (top dose mostly 46.1 µM), inactives show top-dose activity change, positive = activation, usual class: activators; 210,000 compounds, 2.8% hits; AID 1458, 2008; note: % of control where 0% means no effect; nearly all actives have a fitted effect of over 55% in size
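HEK293 cells carry an SMN2 minigene-luciferase reporter in which exon 7 inclusion puts luciferase in frame. Cells were seeded at 2000 cells/well, attached for 10-12 hours, then exposed to compounds for 30-36 hours at 37C before ONE-Glo luminescence.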
ELG1 genotox: qHTS screen for small molecules that induce genotoxicity in human embryonic kidney (HEK293T) cells expressing luciferase-tagged ELG1; AID 504466, 2011; Potency, µM (top dose mostly 46 µM), for the others: at the top dose activity change, positive = activation, usual class: activators; 330,000 compounds, 1.3% hits; HEK293T ELG1-luciferase reporter, luminescence, 16 h; note: % of control where 0% means no effect; nearly all actives have a fitted effect of over 60% in size
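Genotoxic stress is detected as increased luminescence from luciferase-tagged ELG1 in HEK293T cells, measured with ONE-Glo after a 16 hr treatment at 37 °C.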
FLuc modulator: qHTS profiling assay for firefly luciferase inhibitor/activator using purifed enzyme and Km concentrations of substrates (counterscreen for miR-21 project); 360,000 compounds, 6.9% hits; AID 588342, 2011; Potency, µM (highest dose often 57.5 µM), for inactives: top-dose activity change, negative = inhibition, usual class: inhibitors; purified FLuc, Km substrates, luminescence inhibition;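 note: plate controls were vehicle for no effect and reference inhibitor for full effect; nearly all actives have a fitted effect of over 55% in size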
Target sequence (P08659 whole entry, looked up): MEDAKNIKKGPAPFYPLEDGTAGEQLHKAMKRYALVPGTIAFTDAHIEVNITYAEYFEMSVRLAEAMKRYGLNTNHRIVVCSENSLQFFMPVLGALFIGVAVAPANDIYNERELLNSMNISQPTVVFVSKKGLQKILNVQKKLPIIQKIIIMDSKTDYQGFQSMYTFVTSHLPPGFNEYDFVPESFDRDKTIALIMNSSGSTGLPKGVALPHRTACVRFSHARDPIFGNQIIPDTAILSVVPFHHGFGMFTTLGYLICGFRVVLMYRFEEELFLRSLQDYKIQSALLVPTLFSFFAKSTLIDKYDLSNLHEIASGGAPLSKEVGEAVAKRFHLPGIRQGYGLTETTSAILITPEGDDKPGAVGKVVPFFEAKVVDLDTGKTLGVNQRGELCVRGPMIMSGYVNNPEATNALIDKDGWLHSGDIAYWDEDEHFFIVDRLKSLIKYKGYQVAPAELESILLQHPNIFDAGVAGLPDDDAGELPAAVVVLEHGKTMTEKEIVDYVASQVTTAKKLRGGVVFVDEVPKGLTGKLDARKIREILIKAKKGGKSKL
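Purified P. pyralis luciferase, 10 nM final, with Km-level 10 uM D-luciferin and 10 uM ATP in 50 mM Tris acetate pH 7.5, 10 mM Mg acetate, 0.01% Tween-20, 0.05% BSA; 6-point qHTS titration about 60 µM downward; luminescence read.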
Rab9 prom act: qHTS Assay for Rab9 Promoter Activators; Huh7 Rab9 promoter-luciferase reporter, luminescence, 24 h; Potency, µM (highest dose often 9.22 µM), for inactives: at the highest dose activation, negative = inhibition, usual class: activators; 320,000 compounds, 2.8% hits; note: % of control where 0% means no effect; nearly all actives have a fitted effect of over 60% in size
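Huh7 cells stably carrying Rab9 promoter–luciferase reporter, plated 1500 cells/well, compound added after 2 h and incubated 24 h at 37 °C; luciferase luminescence then read after 10 min with detection reagent.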
NPC1 promoter act: qHTS Assay for NPC1 Promoter Activators; AID 485313, 2010; Huh7 NPC1 promoter luciferase reporter, 24 h; 320,000 compounds, 2.4% hits; Potency, µM (highest dose often 9.22 µM), without a hit: at the top dose activation, usual class: activators; note: % of control where 0% means no effect; nearly all actives have a fitted effect of over 60% in size
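Compounds in DMSO were transferred onto Huh7 NPC1-luciferase reporter cells pre-incubated 2 h; after 24 h at 37 °C, Amplite reagent was dispensed and luminescence recorded 10 min later.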
ELG1 DNA repair: qHTS screen for small molecules that inhibit ELG1-dependent DNA repair in human embryonic kidney (HEK293T) cells expressing luciferase-tagged ELG1; HEK293T ELG1-luciferase reporter, luminescence, 16 h; DNA damage induced by 5-fluorouridine; Potency, µM (highest dose often 46.1 µM), for inactives: at the highest dose activity change, negative = inhibition, hits mostly inhibitors; 330,000 compounds, 2.3% hits; note: % is set by controls: 0 for no effect and ±100 for the full control effect; nearly all actives have a fitted effect of over 55% in size
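Quantitative HTS, concentration-response format. 2,000 cells/well co-treated with 5-fluorouridine and compound, 16 hr in 5% CO2 at 37 °C; ONE-Glo luminescence read after 30 min.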
Active calls of the source: *; ? = inconclusive; / = no result shown; [ ] = dose if it differs, or a comment. An excerpt weighted towards active compounds, which were near 9.4% of everything screened. Calls come from the whole dose curve; as a rule, active = well fitted curve in the direction sought with a large enough effect; inconclusive = small, poorly fitted or top-dose-only effect, or another doubt; inactive = no such curve, though single readings can be large; an effect the other way counts as inactive or inconclusive. Potency is the fitted concentration of half-maximal effect.

SMILES	SMN2 splice enh	ELG1 genotox	FLuc modulator	Rab9 prom act	NPC1 promoter act	ELG1 DNA repair
COc1ccc(-c2csc(Nc3cccc(C)n3)n2)cc1	/	4.61µM*	2.69µM*	0.891µM*	0.891µM*	?
NC(=O)N/N=C/c1cccc(C(F)(F)F)c1	/	2.0%	2.3%	3.8%	-1.1%	-10.6%
COCCNc1cc(N2CCN(C3CCCCC3)CC2)c2noc3c2c1C(=O)c1ccccc1-3	-5.8%	/	5.6%	/	/	/
Cc1nn(-c2ccc(N3CCCCC3)nn2)c(C)c1CCC(=O)Nc1cccc(F)c1	/	?	4.78µM*	3.98µM*	2.82µM*	?
Cc1ccc(C(=O)CC(=O)c2ccccc2)cc1	/	24.8%	9.53µM*	2.24µM*	2.51µM*	?
N=c1ccn(CC(=O)c2ccc(-c3ccccc3)cc2)cc1	/	-10.2%	-0.9%	-54.1%	-43.2%	?
COc1ccc(CNC(=O)c2nn(-c3ccccc3)cc2OC)cc1	/	-7.4%	-14.6%	-0.1%	-0.2%	-9.3%
CC(C)(C)c1ccc(/C=C/C(=O)NC2=NCCS2)cc1	?	?	0.757µM*	0.398µM*	0.501µM*	?
COC(=O)N1[C@H]2CC[C@@]3(C)C=C(C)O[C@]1(C)C3c1ccccc12	0.4%	/	/	/	/	/
Cc1cc(C(=O)CSc2ccc(Cl)cc2)cc(C)c1OC(=S)N(C)C	-8.6%	?	9.53µM*	?	2.82µM*	?
Cc1cccc(CNc2cc(-c3cccnc3)ncn2)c1	-27.0%	/	/	/	/	/
c1ccc(N2CCN(Cc3nnc(-c4ccc5c(c4)OCO5)o3)CC2)cc1	-0.6%	/	1.4%	/	/	/
COc1ccc(NC(=O)c2cc3ccccc3o2)c(OC)c1	/	/	5.36µM*	/	/	/
Oc1ccc(Br)cc1/C=N/Nc1ncc(-c2ccccc2)cn1	-84.7%	1.2%	-3.5%	-1.1%	-16.2%	-18.7%
CCOC(=O)c1c(C)[nH]c(C(=O)OCc2ccccc2)c1C	/	1.83µM*	2.13µM*	0.631µM*	1.26µM*	?
CCc1nnc(NC(=O)CSc2nc(-c3ccc(OC)cc3)ns2)s1	?	?	1.69µM*	?	19.3%	?
CCCCOC(=O)c1ccc(NC(=O)Cn2nnc3sc4c(c3c2=O)CCCC4)cc1	2.0%	/	-19.1%	/	/	/
Cc1nc(Nc2nc3ccccc3o2)nc2c1CCC2	2µM*	?	1.69µM*	?	?	?
O=C(NC(=S)Nc1ccc(O)cc1)c1ccccc1Cl	?	?	?	3.98µM*	?	?
CCc1nnc(NC(=O)CSc2ccc(-c3cccs3)nn2)s1	-5.0%	-14.4%	10.7µM*	1.8%	-0.4%	-2.3%
O=C(Nc1c2c(nn1-c1ccc(Cl)cc1)CS(=O)(=O)C2)c1cccc(Cl)c1	/	/	-15.8%	/	/	/
Cc1noc(C)c1COC(=O)c1cccc(S(=O)(=O)N2CCCCCC2)c1	-88.9%	-11.0%	-1.5%	-30.7%	-9.4%	5.8µM*
C[C@H](Oc1ccc(Oc2cnc3ccc(Cl)cc3n2)cc1)C(=O)O	-5.4%[9.22 µM]	/	/	/	/	/
c1ccc(-c2noc(C3CCC3)n2)nc1	/	10.1%	-18.8%	27.1%	21.7%	?
Cc1cccc(NC(=O)CSc2nc3c([nH]c4ccccc43)c(=O)n2-c2ccc(F)cc2)c1C	/	/	-0.6%	/	/	/
SMILES	SMN2 splice enh	ELG1 genotox	FLuc modulator	Rab9 prom act	NPC1 promoter act	ELG1 DNA repair
Clc1ccccc1-c1nc(-c2ccc(Br)o2)no1	/	4.11µM*	1.2µM*	0.708µM*	1.26µM*	?
O=C(CCNC(=O)c1ccccc1Cl)Nc1cc(C(F)(F)F)ccc1Cl	-14.8%	0.4%	-0.8%	1.0%	-4.5%	-0.3%
NC(=O)C[C@H](N)C(N)=O	-7.9%[9.22 µM]	/	/	/	/	/
C=C(C)COc1ccc2c(c1)CCC1C2CC[C@]2(C)C(=O)/C(=N/O)CC12 (some centres not stated)	4.3%[9.22 µM]	/	/	/	/	/
COC(=O)[C@H](Cc1ccccc1)NC(=O)c1cc(COc2c(F)cccc2F)on1	/	?	19µM*	?	?	?
COc1ccc(CC(=O)Nc2c(C(=O)Nc3ccccc3F)oc3ccccc23)cc1	13.6%	/	1.3%	/	/	/
O=C(COc1ccccc1C(=O)c1cnn(-c2ccccc2)c1)Nc1ccc2ccccc2c1	12.6µM*	13.6%	1.51µM*	?	?	?
Cc1cc(N2CCOCC2)ccc1/C=C1/SC(=O)NC1=O	22.4µM*	?	15.1µM*	?	?	?
Cc1nc2c(ccc3nc(NC(=O)Cc4cccc5ccccc45)sc32)s1	-62.1%	-6.5%	?	?	-8.0%	5.17µM*
CC(=O)c1cc(C(=O)Nc2ccc3ccccc3c2)c(C)o1	/	3.5%	3.8%	2.1%	-2.5%	-3.9%
O=C(O)c1ccc(Nc2nc(-c3ccccc3)cs2)cc1	2.51µM*	-2.2%	0.675µM*	0.398µM*	0.398µM*	?
O=C(NC(O)C(=O)c1ccccc1)c1ccccn1 (configuration not stated)	/	-0.4%	15.1µM*	-1.8%	-2.9%	5.5%
CCOC(=O)Cc1cc(=O)n2[nH]c(-c3ccc(Cl)cc3)cc2n1	19.0%	4.4%	13.5µM*	0.0%	2.7%	0.0%
O=C(CCC(=O)Nc1ccccc1)N/N=C/c1ccncc1	-10.9%	-2.4%	12µM*	7.7%	7.6%	3.4%
CCCCn1c(NC(=O)c2ccccc2)c(C#N)c2nc3ccccc3nc21	/	-7.8%	-6.5%	-5.0%	-0.6%	8.2µM*
C/C(=N\Nc1cccc2cccnc12)c1ccc[nH]1	11.2µM*	3.6%	1.07µM*	1.41µM*	?	?
CCOC(=O)c1cn[nH]c1NC(=S)Nc1ccc(Cl)cc1	/	?	0.379µM*	0.316µM*	0.316µM*	?
O=C(CSCc1ccc(Cl)cc1Cl)Nc1ccccc1C(=O)Nc1ccc(C(=O)O)cc1	5.2%	-2.5%	19µM*	-7.2%	-4.9%	0.9%
